According to PubChem BioAssay (NCATS):
Records with an inconclusive call do not appear. Entries that show only a call come without a potency. Activity calls are given as the source filed them. The call rests on the fitted dose curve; in most records, active means well fitted cell-killing curve with a large enough effect; inconclusive means small, poorly fitted or top-dose-only effect; inactive means flat fitted curve, though single readings scatter.

assay: Cellular viability qHTS for adrenocortical cancer (ACC) cell line NCI-H295R (AID 1963990); settings: CellTiter-Glo ATP luminescence, 48 h; series mostly up to 46.1 µM; further: nearly all actives have a fitted effect of over 60% in size
How it was run: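 Luminescent ATP read-out (CellTiter-Glo, 20 min RT) after 48 h drug exposure of NCI-H295R cells; a titration up to 46 uM final. Data normalized to doxorubicin (100% inhibition) and DMSO (0%); 4-parameter fit gives IC50, max response.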
Potency means the concentration at half of the fitted maximal effect.

SMILES	Potency
CC(C)NC[C@@H](O)COc1cccc2ccccc12	inactive
CN1CCN(C2=Nc3cc(F)ccc3Cc3ccccc32)CC1	inactive
CC(=O)N1CCC(Nc2cc(C(=O)NC[C@H](O)CN3CCc4ccccc4C3)ncn2)CC1	inactive
Cn1ncnc1[C@H]1c2n[nH]c(=O)c3cc(F)cc(c23)N[C@@H]1c1ccc(F)cc1	inactive
CC(C)=CCC1C(=O)N(c2ccccc2)N(c2ccccc2)C1=O	20.6 µM (active)
CCc1cccc(N(C)C(N)=Nc2cccc3ccccc23)c1	20.6 µM (active)
O=C(Cc1ccccc1)Nc1nnc(CCSCCc2nnc(NC(=O)Cc3ccccc3)s2)s1	inactive
O=C(O)c1c(O)c(-c2ccccc2)nc2ccccc12	inactive
OCCOc1ccc(/C(=C(/CCCl)c2ccccc2)c2ccccc2)cc1	25.1 µM (active)
CCOC(=O)c1c(N)sc2c1CCN(Cc1ccccc1)C2	inactive
COC(=O)N(CC(=O)O)Cc1cccc(OCc2nc(-c3ccc(Cl)cc3)oc2C)c1	inactive
CCOC(=O)C1=C(C)NC(C)=C(C(=O)OC)C1c1cccc([N+](=O)[O-])c1 (stereo unspecified)	16.4 µM (active)
COc1ccc2cc(CCC(C)=O)ccc2c1	inactive
O=C(CCCN1CCC(O)(c2ccc(Br)cc2)CC1)c1ccc(F)cc1	inactive
CCCCN(CCCC)C(C(N)=O)c1ccc(OC)cc1 (stereo unspecified)	inactive
CCN(CCCc1ccccc1)CCCc1ccccc1	inactive
C[C@H]1CN(C2COC2)CCN1c1ccc(Nc2cc(-c3ccnc(N4CCn5c(cc6c5CC(C)(C)C6)C4=O)c3CO)cn(C)c2=O)nc1	inactive
O=C(NO)c1cnc(NC2(c3cccc(F)c3)CCCCC2)nc1	3.16 µM (active)
CC/C(=C(/c1ccc(O)cc1)c1ccc(OCCNC)cc1)c1ccccc1	inactive
CCN(CC)CCCN(c1ccccc1)C1Cc2ccccc2C1	25.9 µM (active)
O=C(C1CCCCC1)N1CC(=O)N2CCCc3ccccc3C2C1 (stereo unspecified)	29.1 µM (active)
CCC(=O)Oc1ccc2c(c1)CC[C@@H]1[C@@H]2CC[C@@]2(C)[C@H]1C[C@@H](OC(=O)CC)[C@@H]2OC(=O)CC	inactive
O=C(CCCN1CCN(c2ccccn2)CC1)c1ccc(F)cc1	inactive
C[C@H]1[C@H](C)CC[C@]2(C(=O)O)CC[C@]3(C)C(=CC[C@@H]4[C@@]5(C)C[C@@H](O)[C@H](O)[C@@](C)(CO)[C@@H]5CC[C@]43C)[C@H]12	inactive
CN1C(=O)[C@@H](NC(=O)c2cc(Cc3ccccc3)on2)COc2ccccc21	inactive
Cn1cc(C(=O)[C@@H]2CCc3nc[nH]c3C2)c2ccccc21	inactive
